# Test results as given in the supplement of paper PMC10037445.
# In all, about 2,900 compounds were measured (“NF-kB SEAP reporter activity, fold change vs agonist alone”: median about 0.99, highest 2% from about 2.6 on). The full list was thinned out, with the highest values kept by preference.
# Tests used:
# RAW-Dual [1] = assay: NF-kB SEAP reporter activity, fold change vs agonist alone; cytotoxicity flag (confluency mask): not cytotoxic; higher = enhanced NF-kB activity
# Summary of the method: (§1)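 RAW-Dual macrophages (50,000 cells/well in DMEM, 384-well plates) received 50 nL of library stock by pin tool, then a PRR agonist 1 h later, and were kept at 37 °C, 5% CO2. After 20 hours, supernatant was read for IRF by QuantiLuc luminescence and for NF-κB by QuantiBlue absorbance at 620 nm. Reporter activity is fold change over agonist-alone wells. Cytotoxic wells had IncuCyte confluency below 70% of agonist controls in both mask sets.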
# RAW-Dual [2] = assay: NF-kB SEAP reporter activity, fold change vs agonist alone; higher = enhanced NF-kB activity
# Summary of the method: as §1
# RAW-Dual [3] = assay: NF-kB SEAP reporter activity, fold change vs agonist alone; cytotoxicity flag (confluency mask): cytotoxic (confluency <70% of control); higher = enhanced NF-kB activity
# Summary of the method: as §1
# [4] = agonist: ODN 1826 (TLR9) 0.5 ug/mL
# [5] = agonist: Pam2CSK4 (TLR2/6) 0.1 ug/mL
# [6] = agonist: Pam3CSK4 (TLR2/1) 0.1 ug/mL
# [7] = library stock concentration (final ~1000-fold dilution): 10 mM, cytotoxicity flag (confluency mask): not cytotoxic, agonist: MPLA (TLR4) […]
# [8] = library stock concentration (final ~1000-fold dilution): 10 mM, cytotoxicity flag (confluency mask): not cytotoxic, agonist: Imiquimod (TLR7) […]
smiles,measurement,setting,value
O=C1N=C(O)CN1N=Cc1ccc(-c2ccc([N+](=O)[O-])cc2)o1 (library stock concentration (final ~1000-fold dilution): 10 mM),NF-kB SEAP reporter activity,RAW-Dual [1]; agonist: LPS (TLR4) 0.1 ug/mL,1.06
same,NF-kB SEAP reporter activity,RAW-Dual [1]; [4],0.843
same,NF-kB SEAP reporter activity,RAW-Dual [1]; [5],0.877
same,NF-kB SEAP reporter activity,RAW-Dual [1]; [6],0.756
O=C1N=C(O)CN1N=Cc1ccc(-c2ccc([N+](=O)[O-])cc2)o1,NF-kB SEAP reporter activity,RAW-Dual [2]; [7],1.03
COC(=O)Nc1ccc(-c2nc(N3CCOCC3)c3cnn(C4CCN(C(=O)OC)CC4)c3n2)cc1,NF-kB SEAP reporter activity,RAW-Dual [2]; [8],0.976
same,NF-kB SEAP reporter activity,RAW-Dual [2]; [7],0.895
CN1CCN(Cc2ccc(-c3cnc4[nH]cc(-c5ccc6[nH]ccc6c5)c4c3)cc2)CC1 (library stock concentration (final ~1000-fold dilution): 10 mM),NF-kB SEAP reporter activity,RAW-Dual [1]; agonist: LPS (TLR4) 0.1 ug/mL,0.216
same,NF-kB SEAP reporter activity,RAW-Dual [1]; [4],0.181
same,NF-kB SEAP reporter activity,RAW-Dual [1]; [5],0.0629
same,NF-kB SEAP reporter activity,RAW-Dual [1]; [6],0.138
COC(=O)Nc1ccc(-c2nc(N3CCOCC3)c3cnn(C4CCN(C(=O)OC)CC4)c3n2)cc1 (library stock concentration (final ~1000-fold dilution): 10 mM),NF-kB SEAP reporter activity,RAW-Dual [1]; agonist: LPS (TLR4) 0.1 ug/mL,0.888
same,NF-kB SEAP reporter activity,RAW-Dual [1]; [4],0.912
same,NF-kB SEAP reporter activity,RAW-Dual [1]; [5],0.867
same,NF-kB SEAP reporter activity,RAW-Dual [1]; [6],0.873
c1cncc(CN2CCC(n3ncc4c(N5CCOCC5)nc(-c5ccc6[nH]ccc6c5)nc43)CC2)c1 (library stock concentration (final ~1000-fold dilution): 10 mM),NF-kB SEAP reporter activity,RAW-Dual [1]; agonist: LPS (TLR4) 0.1 ug/mL,2.91
same,NF-kB SEAP reporter activity,RAW-Dual [1]; [4],0.951
same,NF-kB SEAP reporter activity,RAW-Dual [1]; [5],1.44
same,NF-kB SEAP reporter activity,RAW-Dual [1]; [6],0.777
CN1CCN(Cc2ccc(-c3cnc4[nH]cc(-c5ccc6[nH]ccc6c5)c4c3)cc2)CC1,NF-kB SEAP reporter activity,RAW-Dual [2]; [8],0.132
same,NF-kB SEAP reporter activity,RAW-Dual [2]; [7],0.242
c1cncc(CN2CCC(n3ncc4c(N5CCOCC5)nc(-c5ccc6[nH]ccc6c5)nc43)CC2)c1,NF-kB SEAP reporter activity,RAW-Dual [2]; [8],0.96
same,NF-kB SEAP reporter activity,RAW-Dual [2]; [7],0.899
Cc1cnc(NC(=O)Nc2cc(Br)c(C)cc2OCC2CNCCO2)cn1 (configuration not stated),NF-kB SEAP reporter activity,RAW-Dual [2]; [8],0.872
same,NF-kB SEAP reporter activity,RAW-Dual [2]; [7],0.946
Cc1cnc(NC(=O)Nc2cc(Br)c(C)cc2OCC2CNCCO2)cn1 (configuration not stated) (library stock concentration (final ~1000-fold dilution): 10 mM),NF-kB SEAP reporter activity,RAW-Dual [1]; agonist: LPS (TLR4) 0.1 ug/mL,0.68
same,NF-kB SEAP reporter activity,RAW-Dual [1]; [4],0.903
same,NF-kB SEAP reporter activity,RAW-Dual [1]; [5],0.51
same,NF-kB SEAP reporter activity,RAW-Dual [1]; [6],0.818
CCC(N)CNc1ccnc(-c2cc(-c3cnn(C)c3)ccc2O)n1.Cl.Cl (configuration not stated) (library stock concentration (final ~1000-fold dilution): 10 mM),NF-kB SEAP reporter activity,RAW-Dual [3]; agonist: LPS (TLR4) 0.1 ug/mL,0.267
same,NF-kB SEAP reporter activity,RAW-Dual [3]; [4],0.195
same,NF-kB SEAP reporter activity,RAW-Dual [3]; [5],0.0684
same,NF-kB SEAP reporter activity,RAW-Dual [3]; [6],0.127
CCC(N)CNc1ccnc(-c2cc(-c3cnn(C)c3)ccc2O)n1.Cl.Cl (configuration not stated),NF-kB SEAP reporter activity,"RAW-Dual [2]; library stock concentration (final ~1000-fold dilution): 10 mM, cytotoxicity flag (confluency mask): cytotoxic (confluency <70% of control), agonist: Imiquimod (TLR7) […]",0.144
same,NF-kB SEAP reporter activity,"RAW-Dual [2]; library stock concentration (final ~1000-fold dilution): 10 mM, cytotoxicity flag (confluency mask): cytotoxic (confluency <70% of control), agonist: MPLA (TLR4) […]",0.254
N=C(N)NCCCCC1NC(=O)CCSSCC(C(N)=O)NC(=O)C2CCCN2C(=O)C(Cc2c[nH]c3ccccc23)NC(=O)C(CC(=O)O)NC(=O)CNC1=O (configuration not stated) (library stock concentration (final ~1000-fold dilution): 10 mM water),NF-kB SEAP reporter activity,RAW-Dual [1]; agonist: LPS (TLR4) 0.1 ug/mL,1.2
same,NF-kB SEAP reporter activity,RAW-Dual [1]; [4],1.15
same,NF-kB SEAP reporter activity,RAW-Dual [1]; [5],1.24
same,NF-kB SEAP reporter activity,RAW-Dual [1]; [6],1.06
N=C(N)NCCCCC1NC(=O)CCSSCC(C(N)=O)NC(=O)C2CCCN2C(=O)C(Cc2c[nH]c3ccccc23)NC(=O)C(CC(=O)O)NC(=O)CNC1=O (configuration not stated),NF-kB SEAP reporter activity,"RAW-Dual [2]; library stock concentration (final ~1000-fold dilution): 10 mM water, cytotoxicity flag (confluency mask): not cytotoxic, agonist: Imiquimod (TLR7) […]",0.957
same,NF-kB SEAP reporter activity,"RAW-Dual [2]; library stock concentration (final ~1000-fold dilution): 10 mM water, cytotoxicity flag (confluency mask): not cytotoxic, agonist: MPLA (TLR4) […]",1.11
O=c1cc(N2CCOCC2)oc2c(-c3ccc4c(c3)OCCO4)csc12 (library stock concentration (final ~1000-fold dilution): 10 mM),NF-kB SEAP reporter activity,RAW-Dual [1]; agonist: LPS (TLR4) 0.1 ug/mL,6.86
same,NF-kB SEAP reporter activity,RAW-Dual [1]; [4],2.26
same,NF-kB SEAP reporter activity,RAW-Dual [1]; [5],0.957
same,NF-kB SEAP reporter activity,RAW-Dual [1]; [6],2.84
CC(Nc1cc(F)cc(F)c1)c1cc(C(=O)N(C)C)cc2c(=O)cc(N3CCOCC3)oc12 (configuration not stated),NF-kB SEAP reporter activity,RAW-Dual [2]; [8],0.569
same,NF-kB SEAP reporter activity,RAW-Dual [2]; [7],1.21
O=c1cc(N2CCOCC2)oc2c(-c3ccc4c(c3)OCCO4)csc12,NF-kB SEAP reporter activity,RAW-Dual [2]; [8],1.57
same,NF-kB SEAP reporter activity,RAW-Dual [2]; [7],2.36
CC(Nc1cc(F)cc(F)c1)c1cc(C(=O)N(C)C)cc2c(=O)cc(N3CCOCC3)oc12 (configuration not stated) (library stock concentration (final ~1000-fold dilution): 10 mM),NF-kB SEAP reporter activity,RAW-Dual [1]; agonist: LPS (TLR4) 0.1 ug/mL,1.67
same,NF-kB SEAP reporter activity,RAW-Dual [1]; [4],1.01
same,NF-kB SEAP reporter activity,RAW-Dual [1]; [5],1.02
same,NF-kB SEAP reporter activity,RAW-Dual [1]; [6],1.13
CNC(C)C(=O)NC(C(=O)N1CCCC1C(=O)Nc1snnc1-c1ccccc1)C1CCCCC1 (configuration not stated) (library stock concentration (final ~1000-fold dilution): 10 mM),NF-kB SEAP reporter activity,RAW-Dual [1]; agonist: LPS (TLR4) 0.1 ug/mL,0.612
same,NF-kB SEAP reporter activity,RAW-Dual [1]; [4],0.875
same,NF-kB SEAP reporter activity,RAW-Dual [1]; [5],0.972
same,NF-kB SEAP reporter activity,RAW-Dual [1]; [6],0.8
CNC(C)C(=O)NC(C(=O)N1CCCC1C(=O)Nc1snnc1-c1ccccc1)C1CCCCC1 (configuration not stated),NF-kB SEAP reporter activity,RAW-Dual [2]; [8],0.887
same,NF-kB SEAP reporter activity,RAW-Dual [2]; [7],0.824
O=C(Nc1ccccc1C(=O)O)c1cc(S(=O)(=O)c2ccccc2)ccc1Cl,NF-kB SEAP reporter activity,RAW-Dual [2]; [8],0.883
same,NF-kB SEAP reporter activity,RAW-Dual [2]; [7],1.01
O=C(Oc1cc(S(=O)(=O)c2ccccc2)ccc1[N+](=O)[O-])c1ccc(Cl)cc1,NF-kB SEAP reporter activity,RAW-Dual [2]; [8],1.32
same,NF-kB SEAP reporter activity,RAW-Dual [2]; [7],2.59
O=C(Nc1ccccc1C(=O)O)c1cc(S(=O)(=O)c2ccccc2)ccc1Cl (library stock concentration (final ~1000-fold dilution): 10 mM),NF-kB SEAP reporter activity,RAW-Dual [1]; agonist: LPS (TLR4) 0.1 ug/mL,1.19
same,NF-kB SEAP reporter activity,RAW-Dual [1]; [4],0.999
same,NF-kB SEAP reporter activity,RAW-Dual [1]; [5],1.09
same,NF-kB SEAP reporter activity,RAW-Dual [1]; [6],1.13
O=C(Oc1coc(CSc2ncccn2)cc1=O)c1ccc([N+](=O)[O-])cc1,NF-kB SEAP reporter activity,RAW-Dual [2]; [8],0.717
same,NF-kB SEAP reporter activity,RAW-Dual [2]; [7],1.01
O=C(Oc1coc(CSc2ncccn2)cc1=O)c1ccc([N+](=O)[O-])cc1 (library stock concentration (final ~1000-fold dilution): 10 mM),NF-kB SEAP reporter activity,RAW-Dual [1]; agonist: LPS (TLR4) 0.1 ug/mL,1.26
same,NF-kB SEAP reporter activity,RAW-Dual [1]; [4],0.944
same,NF-kB SEAP reporter activity,RAW-Dual [1]; [5],1.19
same,NF-kB SEAP reporter activity,RAW-Dual [1]; [6],0.981
O=C(Oc1cc(S(=O)(=O)c2ccccc2)ccc1[N+](=O)[O-])c1ccc(Cl)cc1 (library stock concentration (final ~1000-fold dilution): 10 mM),NF-kB SEAP reporter activity,RAW-Dual [1]; agonist: LPS (TLR4) 0.1 ug/mL,5.2
same,NF-kB SEAP reporter activity,RAW-Dual [1]; [4],2.09
same,NF-kB SEAP reporter activity,RAW-Dual [1]; [5],1.03
same,NF-kB SEAP reporter activity,RAW-Dual [1]; [6],1.81
